G9a inh: qHTS Assay for Inhibitors of Histone Lysine Methyltransferase G9a; G9a H3K9 monomethylation, AlphaScreen, 2 h; Potency, µM (titrated, usually from 102 µM), inactives show at the highest dose activity, negative = inhibition, hits mostly inhibitors; actives 8.8% (n = 350,000); AID 504332, 2011; further: on the % scale 0 is the no-effect control and ±100 the full control effect; nearly all actives have a fitted effect of over 75% in size
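Chemiluminescent proximity detection of H3K9 monomethylation, read after 10 min bead incubation in the dark. Reaction: 20 nM G9a, 500 nM biotin-H3K9 peptide, 20 uM SAM cofactor, 2 h, room temperature, following 15 min enzyme-compound preincubation.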
HP1b chromo inh: HTS for Inhibitors of HP1-beta Chromodomain Interactions with Methylated Histone Tails. AID 540317, 2011. AlphaScreen HP1-beta / biotin-H3K9me3 peptide binding. actives 0.56% (n = 390,000). Chromobox protein homolog 1 (Homo sapiens), P83916. Potency, µM (doses to about 114 µM), for the others: at the highest dose activity change, negative = inhibition, actives largely listed as inhibitors; further: nearly all actives have a fitted effect of over 70% in size
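Compound inhibition of the preformed complex between 50 nM HP1-beta and 50 nM biotinylated H3K9me3 peptide was read by AlphaScreen. Buffer was PBS pH 7.4 with 0.01% Tween-20. Incubations ran 30 min at room temperature, with 10 ug/mL donor/acceptor beads.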
PLK1 PBD block: qHTS for Inhibitors of PLK1-PDB (polo-like kinase 1 - polo-box domain): Primary Screen | Plk1 PBD binding of FITC phosphopeptide, fluorescence polarization | Potency, µM, for the others: max response, negative = inhibition, actives largely listed as inhibitors | actives 2.8% (n = 360,000) | AID 720504, 2013; further: series mostly up to about 57 µM; on the % scale 0 is the no-effect control and ±100 the full control effect; nearly all actives have a fitted effect of over 65% in size
JMJD2A Tudor inh: qHTS Assay for Inhibitors of JMJD2A-Tudor Domain; AlphaScreen JMJD2A-Tudor / H3K4me3 peptide binding; Potency, µM (doses to about 114 µM), inactives show top-dose activity change, negative = inhibition, usual class: inhibitors; actives 4.4% (n = 390,000); AID 504339, 2011; further: on the % scale 0 is the no-effect control and ±100 the full control effect; nearly all actives have a fitted effect of over 50% in size
BAZ2B inh: qHTS Assay for Inhibitors of BAZ2B; Bromodomain adjacent to zinc finger domain protein 2B (Homo sapiens), Q9UIF8; AlphaScreen BAZ2B-H3K14Ac peptide displacement; Potency, µM (titrated, usually from 114 µM), inactives show top-dose activity change, negative = inhibition, hits mostly inhibitors; actives 4.4% (n = 360,000); further: on the % scale 0 is the no-effect control and ±100 the full control effect; nearly all actives have a fitted effect of over 60% in size
Target sequence (Q9UIF8 whole entry, looked up, the tested form may be a part): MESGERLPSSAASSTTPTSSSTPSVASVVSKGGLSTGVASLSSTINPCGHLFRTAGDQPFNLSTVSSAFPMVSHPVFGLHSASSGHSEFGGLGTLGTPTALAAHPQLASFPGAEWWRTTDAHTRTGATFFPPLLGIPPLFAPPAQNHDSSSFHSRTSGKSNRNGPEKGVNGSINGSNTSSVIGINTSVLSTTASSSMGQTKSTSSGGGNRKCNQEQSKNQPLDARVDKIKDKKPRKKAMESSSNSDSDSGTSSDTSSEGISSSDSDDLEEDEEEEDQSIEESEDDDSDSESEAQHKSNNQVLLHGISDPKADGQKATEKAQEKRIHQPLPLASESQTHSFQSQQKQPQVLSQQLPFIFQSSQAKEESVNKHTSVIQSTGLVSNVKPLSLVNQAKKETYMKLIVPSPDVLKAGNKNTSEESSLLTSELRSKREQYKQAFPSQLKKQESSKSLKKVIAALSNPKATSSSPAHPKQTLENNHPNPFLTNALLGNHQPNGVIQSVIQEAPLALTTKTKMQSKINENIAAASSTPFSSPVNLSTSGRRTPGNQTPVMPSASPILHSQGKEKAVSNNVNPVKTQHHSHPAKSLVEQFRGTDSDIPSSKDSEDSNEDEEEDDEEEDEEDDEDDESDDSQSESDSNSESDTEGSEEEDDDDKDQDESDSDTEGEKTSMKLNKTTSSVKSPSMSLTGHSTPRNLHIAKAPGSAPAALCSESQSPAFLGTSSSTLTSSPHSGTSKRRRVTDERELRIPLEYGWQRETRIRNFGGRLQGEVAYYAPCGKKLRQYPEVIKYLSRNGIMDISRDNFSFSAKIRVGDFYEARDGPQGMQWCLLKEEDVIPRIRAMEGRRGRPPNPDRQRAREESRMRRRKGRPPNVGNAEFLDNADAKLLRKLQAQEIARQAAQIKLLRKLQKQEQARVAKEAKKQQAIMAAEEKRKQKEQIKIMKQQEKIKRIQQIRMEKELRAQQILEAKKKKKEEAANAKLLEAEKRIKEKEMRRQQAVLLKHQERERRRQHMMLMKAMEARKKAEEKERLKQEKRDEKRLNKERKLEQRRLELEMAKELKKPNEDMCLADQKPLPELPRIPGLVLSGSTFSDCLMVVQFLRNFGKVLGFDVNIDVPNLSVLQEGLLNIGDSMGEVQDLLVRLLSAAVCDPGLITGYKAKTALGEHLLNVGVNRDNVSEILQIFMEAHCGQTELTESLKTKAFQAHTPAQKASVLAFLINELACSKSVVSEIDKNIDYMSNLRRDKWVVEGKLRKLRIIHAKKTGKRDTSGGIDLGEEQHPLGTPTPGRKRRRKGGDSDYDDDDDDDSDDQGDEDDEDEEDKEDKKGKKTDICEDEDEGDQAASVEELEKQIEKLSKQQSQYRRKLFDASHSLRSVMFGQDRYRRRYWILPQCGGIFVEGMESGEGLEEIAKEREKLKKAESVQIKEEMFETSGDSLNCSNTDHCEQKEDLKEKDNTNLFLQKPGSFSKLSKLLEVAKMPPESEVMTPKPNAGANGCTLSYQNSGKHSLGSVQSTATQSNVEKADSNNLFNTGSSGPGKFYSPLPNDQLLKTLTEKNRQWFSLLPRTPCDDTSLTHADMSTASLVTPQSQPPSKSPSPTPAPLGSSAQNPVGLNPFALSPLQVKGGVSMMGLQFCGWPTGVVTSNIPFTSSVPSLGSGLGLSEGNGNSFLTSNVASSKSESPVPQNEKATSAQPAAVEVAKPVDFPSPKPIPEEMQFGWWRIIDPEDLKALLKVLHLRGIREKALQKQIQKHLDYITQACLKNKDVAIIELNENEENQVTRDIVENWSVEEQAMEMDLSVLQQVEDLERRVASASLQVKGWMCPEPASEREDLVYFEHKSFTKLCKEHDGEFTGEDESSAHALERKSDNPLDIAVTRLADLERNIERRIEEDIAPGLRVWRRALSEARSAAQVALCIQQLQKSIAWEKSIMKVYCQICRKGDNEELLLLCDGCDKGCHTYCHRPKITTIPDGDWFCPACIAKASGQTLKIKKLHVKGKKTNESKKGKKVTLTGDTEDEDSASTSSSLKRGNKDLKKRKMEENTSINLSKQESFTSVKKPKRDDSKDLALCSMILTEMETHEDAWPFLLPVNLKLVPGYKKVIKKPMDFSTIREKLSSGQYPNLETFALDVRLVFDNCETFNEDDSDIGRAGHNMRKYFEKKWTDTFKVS
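BAZ2B 50 nM plus b-H3(5-23)K14Ac 50 nM, PBS pH 7.4/0.01% Tween-20, 30 min RT; compound added (max 110 uM), 30 min RT; streptavidin donor/Ni-chelate acceptor beads 10 ug/mL final, 20 min dark; AlphaScreen read.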
VDR inh: Inhibitors of the vitamin D receptor (VDR): qHTS; Vitamin D3 receptor (Homo sapiens), P11473; actives 0.93% (n = 400,000); AID 504847, 2011; Potency, µM, inactives show max response, negative = inhibition, usual class: inhibitors; VDR-SRC2-3 peptide fluorescence polarization, 2 h; further: on the % scale 0 is the no-effect control and ±100 the full control effect
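Compounds are added to VDR with labelled SRC2-3 coactivator peptide and held 2 h at room temperature. Inhibition of the VDR–peptide interaction is then read as a change in fluorescence polarization.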
Numbers without * were called inactive; ? = inconclusive; · = not tested or not shown; ! = repeats disagree; [ ] = another dose, or the depositor's remark. A selection: hits, their analogues and other compounds. The true share with any hit is near 11%. The call rests on the fitted dose curve; in most records, active means well fitted curve in the direction sought with a large enough effect; inconclusive means small, poorly fitted or top-dose-only effect, or another doubt; inactive means no such curve, though single readings can be large; an effect the other way counts as inactive or inconclusive. Potency means the concentration at half of the fitted maximal effect.

SMILES	G9a inh	HP1b chromo inh	PLK1 PBD block	JMJD2A Tudor inh	BAZ2B inh	VDR inh
CC(C)C1=CC2=CCC3C(C)(C(=O)O)CCCC3(C)C2CC1 (stereo not drawn) (tested in a mixture with another compound)	71µM*	·	·	·	-2%	·
COc1cc(OC)c2c(-c3ccccc3)cc(=O)oc2c1C(CCN1CCOCC1)c1ccc2c(c1)OCO2 (stereo not drawn)	-44%[59 µM]	?	-6%	32µM*	·	-10%
CSC1=C(C#N)C(CC(C)C)C2=C(CCCC2=O)N1 (stereo not drawn)	-3%	43%	-1%	-9%	8%	13%
CCOc1cc(CNCCO)ccc1OCC(=O)NC(C)(C)C	17%[59 µM]	13%	24µM*	-19%[11.4 µM]	?	17%
C[C@H](CO)N1C[C@H](C)[C@@H](CN(C)C(=O)c2ccncc2)OCc2cnnn2CCCC1=O	·	·	-21%	·	·	·
c1ccc(N2CCN(Cc3ccsc3)CC2)nc1	14µM*	?	-2%	3.2µM*	79µM*	-6%
COc1ccc(CCN2C(=O)c3ccccc3C2(O)c2ncc[nH]2)cc1OC (stereo not drawn)	22µM*	-20%	?	-6%[11.4 µM]	?	-6%
COc1ccc(S(=O)(=O)Nc2c(C)ccc3nsnc23)cc1OC	-3%[12.7 µM]	17%	-5%	-11%	5%	4%
COc1cc(-c2nnc3sc(Cc4ccc(Cl)cc4)nn23)cc(OC)c1OC	·	-17%	24µM*	-20%	·	?
Cc1ccc(C)c(N2CCN(C3=C(c4ccccc4)C(=O)c4ccccc43)CC2)c1	3.2µM*	?	·	2.5µM*	?	-14%
O=C(O)/C=C\C(=O)NC1CCCCC1	?	25%	?	-6%	-7%	-12%
CCOc1ccc(C(=O)NCC(=O)Nc2ccc3c(c2)OCO3)cc1OCC	50µM*	-9%	5%	?	-15%	-1%
Cc1ccc2c(c1)N(CCC(=O)NCc1ccccc1Cl)C(=O)CO2	7%[59 µM]	43%	·	4%	5%	-8%
COc1ccc(N(CC(=O)Nc2ccccc2C)S(=O)(=O)c2ccccc2[N+](=O)[O-])c(OC)c1	-23%	?	7.5µM*	?	-8%	?
COCCCNC(=O)c1c(-c2ccccc2)c(-c2ccccc2)nn(C)c1=O	?	13%	·	-11%	-4%	-9%
Cc1cn2c(=O)cc(COC(=O)c3ccc(NC(=O)c4ccccc4C)cc3)nc2s1	1%[59 µM]	8%	·	-7%	-1%	-3%
COCCCNC(=O)CSc1nc2cc3c(cc2c(=O)n1CCCC(=O)NCc1ccc2c(c1)OCO2)OCO3	-4%[59 µM]	60%	·	0%	3%	1%
CC1Oc2ccccc2OC1(O)c1ccccn1 (stereo not drawn)	20µM*	41%	-6%	50µM*	-24%	3%
O=C(CCCCl)NC(=S)Nc1ccc(CN2CCOCC2)cc1	50µM*	37%	-8%	4%	-19%	14%
CN(C)Cc1cc(CN(C)C)c(O)c(CCc2ccccc2)n1	50µM*	43%	?	-20%[57.1 µM]	-28%	14%
COCCN(CCOC)c1ncnc2c1c(-c1ccccc1)cn2-c1ccc(C)c(Cl)c1	-34%[59 µM]	27%	·	-24%	?	0%
Nc1cnn(Cc2ccccc2F)c1	?	?	-1%	50µM*	40µM*	?

Screening data: PubChem BioAssay, National Center for Advancing Translational Sciences (NCATS)
